# High-throughput results as filed in PubChem BioAssay.
# S aureus helic – S. aureus DNA helicase inhibition | purified S. aureus helicase, fluorescence unwinding assay | 0.05% of 120,000 active | inhibition, % (test concentration not listed); in the data active means inhibition above about 25%, passing the limit was not always enough;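 further: 0% = mean of negative control wells and 100% = mean of positive control wells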
# HCMV UL50-53 inh – inhibitors of HCMV UL50-UL53 nuclear egress complex interaction; HTRF UL50-UL53 interaction, normalized percent inhibition; inhibition, % (concentration not given with the values); 0.15% of 190,000 active; in the data active means inhibition above about 27%, passing the limit was not always enough
# Sa growth inh – S. aureus growth inhibition | 0.53% of 170,000 active | S. aureus RN4220 growth, OD600, 20 h, 42 °C; hits give low values | relative growth, % (test concentration not listed);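 active means relative growth at most 50% at the other temperature and 20+ points below 30 °C, or under 10% at both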
# Numbers without * were called inactive; x = no result shown. Shown is part of a subset that was picked to be rich in hits.
SMILES,S aureus helic,HCMV UL50-53 inh,Sa growth inh
COc1ccccc1N1CCN(C(=O)c2cc3ccc4cccnc4c3[nH]2)CC1,-32.0,-31.2,80.9
CC1CCN(C(=O)Cn2cc(SCC(=O)N3CCCc4ccccc43)c3ccccc32)CC1,x,-8.2,x
Cc1nc2c(C(=O)NCCc3ccccc3)c[nH]n2c(=O)c1Cc1ccc(F)cc1Cl,x,-79.0,-0.2*
Oc1cccc(-c2nc3ccc4ccccc4c3c3c2CCCC3)c1,10.0,x,113.2
O=S(=O)(Nc1cc(Sc2ncn[nH]2)c(O)c2ccccc12)c1cccs1,11.0,-0.8,109.2
O=c1ccc(-c2ccc(Cl)cc2)n[nH]1,-35.0,-37.2,92.8
O=C1C(Sc2ncn[nH]2)=C/C(=N/S(=O)(=O)c2cccs2)c2ccccc21,-11.0,51.3*,1.4*
CC1=NC(C(F)(F)F)(C(F)(F)F)N=C(N2CCCCC2)O1,-6.0,x,79.9
Cc1cccc(Cc2c(C)nc3c(-c4ccccc4)c(C)[nH]n3c2=O)c1,x,-15.5,14.9
N/C(Cn1ccccc1=O)=N\O,-14.0,-13.5,82.1
Oc1ccc2ccccc2c1C=NCc1ccccc1,x,59.8*,101.8
NNc1ccc2c(Cl)cc(Cl)c(O)c2n1,21.0,x,4.2*
Cc1ccccc1OCCCn1c(C2CCCO2)nc2ccccc21 (centres undefined),x,1.5,x
COc1ccc(-n2c(C)cc(CNC(=O)NC3CCCCC3)c2C)cc1,x,10.8,x
CN1CCc2c(OCc3ccc(Cl)cc3)cccc2C1=O,15.0,-9.4,6.4*
Oc1ccccc1-c1cc(C(F)(F)C(F)F)no1,-15.0,-29.2,1.5*
O=C1C(Sc2ncn[nH]2)=C/C(=N/S(=O)(=O)c2ccc(F)cc2)c2ccccc21,-15.0,2.4,1.1*
COc1ccc(C(=O)N2CCc3cc(OC)c(OC)cc3C2C)cc1 (centres undefined),x,-36.9,104.8
N=c1n(CC(=O)O)c2ccccc2n1Cc1ccccc1,4.0,-18.2,94.7
O[N+]1=CC=CCC1=S.On1ccccc1=S.[Zn],x,93.1*,-0.3*
O=C1c2ccccc2C(=O)c2c1oc1c3c(ccc21)OCN(Cc1ccccc1)C3,4.0,-51.4,106.1
